Results on one sequence are retold here after paper PMC7862700, “An all-to-all approach to the identification of sequence-specific readers for epigenetic DNA modifications on cytosine”.

Common to all, as to experiment: DAPPL (digital affinity profiling via proximity ligation, sequencing); 10 mM Tris-HCl pH 7.5, 50 mM NaCl, 1 mM DTT, 4% glycerol, room temperature, 30 min; GST-TFs on glutathione beads, 16-mer random dsDNA library, 0.1% formaldehyde crosslink after washing; high values mean tight binding
What all share (details): protein: recombinant; tags: N-terminal GST; dsDNA, one strand shown

The target of one experiment is T1, ELK4 (Homo sapiens, UniProt P28324-2 1-405).
T1 sequence: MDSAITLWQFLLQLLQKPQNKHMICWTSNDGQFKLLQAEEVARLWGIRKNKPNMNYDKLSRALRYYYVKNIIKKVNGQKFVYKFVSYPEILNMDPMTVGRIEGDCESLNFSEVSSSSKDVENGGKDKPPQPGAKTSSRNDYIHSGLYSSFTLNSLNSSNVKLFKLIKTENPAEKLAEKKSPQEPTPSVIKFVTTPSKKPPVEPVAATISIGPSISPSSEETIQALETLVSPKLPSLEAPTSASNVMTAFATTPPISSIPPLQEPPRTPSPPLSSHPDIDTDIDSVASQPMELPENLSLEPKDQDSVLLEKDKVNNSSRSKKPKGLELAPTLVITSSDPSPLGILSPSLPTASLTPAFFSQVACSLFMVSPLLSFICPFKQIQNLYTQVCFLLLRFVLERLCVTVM
The method, boiled down:
(§1)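 Pools were built from human transcription factors expressed in yeast as GST fusions, captured on glutathione beads and DNA-barcoded, along with a tag-only sample. Incubation with 200 nmole of a 16-mer random double-stranded DNA library lasted 30 min at room temperature in Tris/NaCl/DTT/glycerol buffer, and was followed by washing, 0.1% formaldehyde crosslinking, proximity ligation, PCR amplification and Illumina NextSeq500 sequencing. Binding signal is the quotient of each hexamer's read frequency for a factor and its frequency for the tag-only sample.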

The target of the next experiment is T2, ETV2 (Homo sapiens, UniProt O00321 1-342).
T2 sequence: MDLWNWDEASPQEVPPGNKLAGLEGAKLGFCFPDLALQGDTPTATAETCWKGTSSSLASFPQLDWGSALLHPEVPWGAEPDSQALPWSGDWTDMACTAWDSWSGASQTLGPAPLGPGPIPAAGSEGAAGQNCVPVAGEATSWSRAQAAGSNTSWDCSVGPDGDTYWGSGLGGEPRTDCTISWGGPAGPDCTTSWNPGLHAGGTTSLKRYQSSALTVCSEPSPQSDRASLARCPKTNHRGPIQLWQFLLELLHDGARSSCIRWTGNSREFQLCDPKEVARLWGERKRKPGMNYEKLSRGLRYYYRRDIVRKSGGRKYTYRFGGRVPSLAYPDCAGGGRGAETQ
The method, boiled down:
as §1

A further experiment addresses ETV1 (Homo sapiens, UniProt P50549 1-477). The essentials:
as §1

Another experiment has as its target T3, ERF (Homo sapiens, UniProt P50548 1-548).
T3 sequence: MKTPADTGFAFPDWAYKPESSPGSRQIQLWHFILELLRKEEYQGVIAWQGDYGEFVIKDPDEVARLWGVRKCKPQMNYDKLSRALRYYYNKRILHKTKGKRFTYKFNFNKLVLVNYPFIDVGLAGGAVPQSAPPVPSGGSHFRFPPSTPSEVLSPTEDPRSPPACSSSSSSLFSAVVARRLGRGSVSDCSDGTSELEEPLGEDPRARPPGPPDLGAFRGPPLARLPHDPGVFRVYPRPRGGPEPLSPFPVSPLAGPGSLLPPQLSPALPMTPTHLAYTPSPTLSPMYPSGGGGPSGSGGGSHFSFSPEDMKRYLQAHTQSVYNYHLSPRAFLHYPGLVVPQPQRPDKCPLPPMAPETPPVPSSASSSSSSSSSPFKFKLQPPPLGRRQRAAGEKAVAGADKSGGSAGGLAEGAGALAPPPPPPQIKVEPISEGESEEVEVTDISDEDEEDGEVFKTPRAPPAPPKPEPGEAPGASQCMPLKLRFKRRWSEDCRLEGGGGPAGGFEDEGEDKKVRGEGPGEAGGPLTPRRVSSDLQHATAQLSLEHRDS
The method, boiled down: as §1

For a further experiment, the target named is T4, ETV3L (Homo sapiens, UniProt Q6ZN32 1-361).
T4 sequence: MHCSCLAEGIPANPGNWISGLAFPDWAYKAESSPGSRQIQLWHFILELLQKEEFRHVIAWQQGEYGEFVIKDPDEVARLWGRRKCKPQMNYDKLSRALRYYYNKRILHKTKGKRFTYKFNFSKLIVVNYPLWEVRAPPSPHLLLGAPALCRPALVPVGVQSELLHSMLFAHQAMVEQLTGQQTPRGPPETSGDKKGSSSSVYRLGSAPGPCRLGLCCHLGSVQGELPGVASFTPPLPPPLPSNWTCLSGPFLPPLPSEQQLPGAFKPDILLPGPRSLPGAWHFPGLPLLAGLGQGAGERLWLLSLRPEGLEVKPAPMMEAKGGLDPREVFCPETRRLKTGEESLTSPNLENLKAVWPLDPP
The method, boiled down:
as §1

The next experiment addresses T5, ETS2 (Homo sapiens, UniProt P15036 1-469).
T5 sequence: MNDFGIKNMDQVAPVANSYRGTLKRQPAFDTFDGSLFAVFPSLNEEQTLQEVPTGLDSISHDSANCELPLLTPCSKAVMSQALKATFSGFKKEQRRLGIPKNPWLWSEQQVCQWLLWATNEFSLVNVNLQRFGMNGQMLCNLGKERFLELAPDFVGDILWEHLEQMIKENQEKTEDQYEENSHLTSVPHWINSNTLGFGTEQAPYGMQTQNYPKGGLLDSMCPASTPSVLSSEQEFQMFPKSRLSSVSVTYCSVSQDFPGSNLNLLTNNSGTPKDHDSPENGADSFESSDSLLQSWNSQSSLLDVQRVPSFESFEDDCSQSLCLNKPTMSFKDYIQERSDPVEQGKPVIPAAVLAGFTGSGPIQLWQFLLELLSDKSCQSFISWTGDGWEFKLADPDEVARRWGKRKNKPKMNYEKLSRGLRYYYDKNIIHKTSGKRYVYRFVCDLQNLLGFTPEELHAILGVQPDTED
The essentials:
as §1

The next experiment has as its target T6, SPDEF (Homo sapiens, UniProt O95238 1-335).
T6 sequence: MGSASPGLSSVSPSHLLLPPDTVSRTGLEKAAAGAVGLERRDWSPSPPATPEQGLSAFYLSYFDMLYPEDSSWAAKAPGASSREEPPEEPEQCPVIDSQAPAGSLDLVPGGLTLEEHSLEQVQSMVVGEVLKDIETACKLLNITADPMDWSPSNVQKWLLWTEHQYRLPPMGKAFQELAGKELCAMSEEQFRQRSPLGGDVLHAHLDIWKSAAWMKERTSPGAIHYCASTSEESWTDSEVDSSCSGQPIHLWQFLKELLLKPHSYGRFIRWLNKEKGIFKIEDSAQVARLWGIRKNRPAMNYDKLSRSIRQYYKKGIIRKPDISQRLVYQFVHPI
The method, boiled down:
as §1

In a further experiment the target is T7, ETV7 (Homo sapiens, UniProt Q9Y603 1-341).
T7 sequence: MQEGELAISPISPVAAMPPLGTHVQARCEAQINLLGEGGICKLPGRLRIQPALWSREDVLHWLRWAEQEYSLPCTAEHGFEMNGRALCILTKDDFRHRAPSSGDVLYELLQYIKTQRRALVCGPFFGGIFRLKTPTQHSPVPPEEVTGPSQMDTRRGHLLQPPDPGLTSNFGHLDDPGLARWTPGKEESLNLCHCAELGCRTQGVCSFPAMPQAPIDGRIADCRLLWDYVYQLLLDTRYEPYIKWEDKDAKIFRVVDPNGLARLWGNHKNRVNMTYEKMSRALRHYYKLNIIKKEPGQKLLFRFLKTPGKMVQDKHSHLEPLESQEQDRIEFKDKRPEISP
The method, boiled down:
as §1

The target of another experiment is T8, ETV3 (Homo sapiens, UniProt P41162-2 1-143).
T8 sequence: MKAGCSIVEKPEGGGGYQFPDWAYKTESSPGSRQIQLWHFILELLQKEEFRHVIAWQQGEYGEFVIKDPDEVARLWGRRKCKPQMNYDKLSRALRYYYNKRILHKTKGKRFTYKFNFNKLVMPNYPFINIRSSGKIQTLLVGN
The essentials:
as §1

Another experiment has as its target ETV6 (Homo sapiens, UniProt P41212 1-452). The essentials:
as §1

ETV6, sequence (P41212 whole entry): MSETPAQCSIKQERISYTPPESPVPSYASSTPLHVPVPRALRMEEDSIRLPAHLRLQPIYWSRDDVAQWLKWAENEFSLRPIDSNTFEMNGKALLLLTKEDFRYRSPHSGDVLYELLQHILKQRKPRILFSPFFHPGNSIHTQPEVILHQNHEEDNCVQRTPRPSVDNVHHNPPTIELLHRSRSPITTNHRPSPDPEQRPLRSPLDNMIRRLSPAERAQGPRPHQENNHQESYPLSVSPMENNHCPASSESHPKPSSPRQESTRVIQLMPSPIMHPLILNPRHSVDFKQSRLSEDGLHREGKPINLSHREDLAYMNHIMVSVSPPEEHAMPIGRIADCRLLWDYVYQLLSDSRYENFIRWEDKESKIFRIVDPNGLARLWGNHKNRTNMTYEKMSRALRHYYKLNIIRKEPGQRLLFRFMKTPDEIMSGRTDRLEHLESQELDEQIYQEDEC
ETV1, sequence (P50549 whole entry): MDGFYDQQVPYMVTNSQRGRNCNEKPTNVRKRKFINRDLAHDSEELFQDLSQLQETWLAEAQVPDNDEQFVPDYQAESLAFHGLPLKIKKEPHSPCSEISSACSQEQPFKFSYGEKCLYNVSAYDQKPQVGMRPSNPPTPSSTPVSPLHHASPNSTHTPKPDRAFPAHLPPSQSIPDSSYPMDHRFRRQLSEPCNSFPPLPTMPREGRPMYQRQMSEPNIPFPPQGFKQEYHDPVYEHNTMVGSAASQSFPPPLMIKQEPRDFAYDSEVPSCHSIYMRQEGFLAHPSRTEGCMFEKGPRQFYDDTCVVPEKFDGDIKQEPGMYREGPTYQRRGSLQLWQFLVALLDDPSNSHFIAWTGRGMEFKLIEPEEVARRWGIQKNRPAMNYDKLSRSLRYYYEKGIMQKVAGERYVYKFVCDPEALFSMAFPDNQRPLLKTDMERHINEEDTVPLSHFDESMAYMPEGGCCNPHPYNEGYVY

Take AAGATC: the binding signal was 1.01 fold enrichment (6-mer frequency, TF over GST control) in the experiment with ELK4; 1.13 fold enrichment (6-mer frequency, TF over GST control) in the experiment with ETV2; 1.08 fold enrichment (6-mer frequency, TF over GST control) with ETV1; 1.12 fold enrichment (6-mer frequency, TF over GST control) in the experiment with ERF; 1.03 fold enrichment (6-mer frequency, TF over GST control) with ETV3L; 1.05 fold enrichment (6-mer frequency, TF over GST control) with ETS2. In addition, the binding signal with SPDEF is 1.27 fold enrichment (6-mer frequency, TF over GST control); with ETV7 it was 1.08 fold enrichment (6-mer frequency, TF over GST control); with ETV3 it was 1.12 fold enrichment (6-mer frequency, TF over GST control); with ETV6 it was 1.01 fold enrichment (6-mer frequency, TF over GST control).
